Data as given in PubChem BioAssay (NCATS).
Inconclusive results are not listed. The source made the active and inactive calls. Unless noted, calls follow the shape of the dose curve; as a rule, active = well fitted curve in the direction sought with a large enough effect; inconclusive = small, poorly fitted or top-dose-only effect, or another doubt; inactive = no such curve, though single readings can be large; an effect the other way counts as inactive or inconclusive.

Assays:
[1] = Inducers of the Endoplasmic Reticulum Stress Response (ERSR) in human glioma: Validation (AID 504836); details: human glioma cells, ER stress response reporter; series mostly up to 38.3 µM
Procedure, shortened: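 Stably transfected U87-MG glioma cells carrying a GRP78-based luciferase sensor; 16 h compound incubation. Luminescence end-point read 10 min after Bright-Glo addition at room temperature.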

[2] = qHTS for Inhibitors of the Functional Ribonucleoprotein Complex (vRNP) of Lassa (LASV) Arenavirus: LASV Primary Screen - GLuc reporter signal (AID 1347082; calls by dose curve; tested in HEK293 reporter line; also: nearly all actives have a fitted effect of over 60% in size); details: LASV minigenome vRNP, Gaussia luciferase reporter; series mostly up to 57.5 µM
[3] = qHTS for Inhibitors of the Functional Ribonucleoprotein Complex (vRNP) of Lassa (LASV) Arenavirus: Viability assay - alamar blue signal for LASV Primary Screen (AID 1347083; calls by dose curve; tested in HEK293 reporter line; also: nearly all actives have a fitted effect of over 80% in size); details: cell viability, alamar blue fluorescence (LASV minigenome counter-screen); series mostly up to 57.5 µM
[4] = qHTS for Inhibitors of the Functional Ribonucleoprotein Complex (vRNP) of Lymphocytic Choriomeningitis Arenaviruses (LCMV): Viability assay - alamar blue signal for LCMV Primary Screen (AID 1347085; calls by dose curve; tested in HEK293 reporter line; also: nearly all actives have a fitted effect of over 80% in size); details: alamar blue viability counter-screen, LCMV vRNP screen cells; series mostly up to 57.5 µM
[5] = target: Nucleoprotein (Lymphocytic choriomeningitis virus (strain Armstrong)) (UniProt P09992); assay: qHTS for Inhibitors of the Functional Ribonucleoprotein Complex (vRNP) of Lymphocytic Choriomeningitis Arenaviruses (LCMV): LCMV Primary Screen - GLuc reporter signal (AID 1347086; calls by dose curve; also: nearly all actives have a fitted effect of over 70% in size); details: LCMV minigenome vRNP cell assay, Gaussia luciferase reporter; series mostly up to 57.5 µM
Nucleoprotein (Lymphocytic choriomeningitis virus (strain Armstrong)), sequence (P09992 whole entry, looked up): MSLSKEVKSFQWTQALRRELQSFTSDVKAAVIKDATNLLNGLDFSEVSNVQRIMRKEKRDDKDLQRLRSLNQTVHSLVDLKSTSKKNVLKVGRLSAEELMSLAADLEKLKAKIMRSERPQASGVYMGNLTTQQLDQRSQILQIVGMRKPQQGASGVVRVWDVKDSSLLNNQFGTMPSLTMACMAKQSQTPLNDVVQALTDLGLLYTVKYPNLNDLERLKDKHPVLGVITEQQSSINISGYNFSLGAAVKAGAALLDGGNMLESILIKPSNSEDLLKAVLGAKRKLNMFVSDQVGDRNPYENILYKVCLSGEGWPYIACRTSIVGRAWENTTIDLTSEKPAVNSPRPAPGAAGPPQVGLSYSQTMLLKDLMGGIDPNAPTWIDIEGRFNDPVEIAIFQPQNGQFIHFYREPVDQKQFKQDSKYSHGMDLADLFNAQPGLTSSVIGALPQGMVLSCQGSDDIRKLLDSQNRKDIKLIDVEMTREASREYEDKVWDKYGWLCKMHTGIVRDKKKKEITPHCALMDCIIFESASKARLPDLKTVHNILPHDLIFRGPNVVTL

[6] = target: Alpha-galactosidase (Coffea arabica) (UniProt Q42656); assay: Counterscreen for Glucocerebrosidase Inhibitors: qHTS Assay for Coffee Bean alpha-Galactosidase at pH 4.5 (AID 957); details: purified coffee bean alpha-galactosidase, fluorogenic substrate; series mostly up to 76.9 µM
Alpha-galactosidase (Coffea arabica), sequence (Q42656 whole entry, looked up): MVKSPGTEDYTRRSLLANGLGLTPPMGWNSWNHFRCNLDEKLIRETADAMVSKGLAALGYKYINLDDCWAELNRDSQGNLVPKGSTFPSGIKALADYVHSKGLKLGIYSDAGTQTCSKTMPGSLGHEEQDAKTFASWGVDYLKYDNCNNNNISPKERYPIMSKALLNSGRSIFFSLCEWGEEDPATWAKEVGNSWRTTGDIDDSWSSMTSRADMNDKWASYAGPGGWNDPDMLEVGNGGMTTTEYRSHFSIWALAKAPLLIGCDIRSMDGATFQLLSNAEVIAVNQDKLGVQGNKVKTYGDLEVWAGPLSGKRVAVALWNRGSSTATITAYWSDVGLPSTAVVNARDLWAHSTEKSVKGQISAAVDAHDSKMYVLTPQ
Procedure, shortened: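 Coffee bean enzyme (2 nM) with 80 uM 4-methylumbelliferyl alpha-D-galactopyranoside in 50 mM citric acid, 0.005% Tween-20, pH 4.5, 20 min at room temperature; compounds 0.7 nM–77 uM. Stopped at pH 10, fluorescence 365/440 nm; AC50 from Hill fits.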

[7] = target: Alpha-galactosidase (Coffea arabica) (UniProt Q42656); assay: Counterscreen for Glucocerebrosidase Inhibitors: qHTS Assay for Coffee Bean alpha-Galactosidase at pH 5.9 (AID 998); details: coffee bean alpha-galactosidase enzyme assay; series mostly up to 76.9 µM
Procedure, shortened: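 Green coffee bean enzyme (2 nM) with 4-methylumbelliferyl alpha-D-galactopyranoside (80 uM) in 50 mM citric acid, 0.005% Tween-20, pH 5.9, 20 min at room temperature; compounds 0.7 nM–77 uM. Stopped at pH 10, fluorescence Ex365/Em440; Hill-fit AC50.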

Measured: Potency

Nc1ncnc2c1nc(Sc1ccc(Cl)cc1)n2[C@H]1OC2COP(=O)(O)O[C@@H]2C1O (some centres undefined)
not listed: [6] | [7]
inactive: all other assays above

C#CC(N)CCC(=O)O (centres undefined)
not listed: [6] | [7]
inactive: all other assays above

NC[C@@H]1O[C@H](c2ccccc2)Cc2c1ccc(O)c2O
not listed: [6] | [7]
inactive: all other assays above

C=C1C[C@@]23CC[C@H]4[C@@](C)(CCC[C@@]4(C)C(=O)OC4OC(CO)C(O)C(O)C4O)[C@@H]2CC[C@]1(OC1OC(CO)C(O)C(O)C1OC1OC(CO)C(O)C(O)C1O)C3 (some centres undefined)
not listed: [6] | [7]
inactive: all other assays above

CCCCCCCCCCC(C)(C)C(=O)Nc1c(OC)cc(OC)cc1OC
not listed: [6] | [7]
inactive: all other assays above

C[C@H](Cc1ccccc1)Nc1ncnc2c1ncn2[C@@H]1O[C@H](CO)[C@@H](O)[C@H]1O
not listed: [6] | [7]
inactive: all other assays above

CNC(=O)[C@H]1O[C@@H](n2cnc3c(NCc4cccc(I)c4)ncnc32)[C@H](O)[C@@H]1O
not listed: [6] | [7]
inactive: all other assays above

Fc1cccc(/C=N/N=C/c2cccc(F)c2)c1
not listed: [6] | [7]
inactive: all other assays above

Nc1nc2c(nc(Br)n2C2OC3COP(=O)(O)O[C@@H]3C2O)c(=O)[nH]1 (some centres undefined)
not listed: [6] | [7]
inactive: all other assays above

c1ccc(C(NCc2cccnc2)(c2ccccc2)c2ccccc2)cc1
not listed: [6] | [7]
inactive: all other assays above

NC(=O)C1=CN(C2OC(COP(=O)(O)OP(=O)(O)OC[C@H]3O[C@@H](n4cnc5c(N)ncnc54)[C@H](OP(=O)(O)O)[C@@H]3O)C(O)C2O)C=CC1 (some centres undefined)
not listed: [6] | [7]
inactive: all other assays above

CNc1ncnc2c1ncn2[C@@H]1O[C@H](CO)[C@@H](O)[C@H]1O
not listed: [6] | [7]
inactive: all other assays above

CN(C)S(=O)(=O)c1ccc2c(c1)/C(=C/c1cc3c([nH]1)CCCC3)C(=O)N2
inactive: all assays above

CCCn1c(=O)c2[nH]c(-c3ccc(OCC(=O)NCCN)cc3)nc2n(CCC)c1=O
inactive: all assays above
